Measurements as given in the supplement of paper PMC11732987, “Enantioselective OTUD7B fragment discovery through chemoproteomics screening and high-throughput optimisation” (Communications Chemistry, 2025).

How the values were obtained:
Test in all cases: log2 ratio of Biotin-Ahx-Ub-VS probe labelling (fragment/DMSO); higher = less target engagement (more negative = stronger competition), active = hit call of the paper (q ≤ 0.05, log2 ratio ≤ -1)
Conditions in all cases: compound concentration: 200 uM; treatment time: 3 h
[1] = biological target: USP34 (UniProt Q70CQ2)
USP34, sequence (Q70CQ2 whole entry, the tested form may be a part): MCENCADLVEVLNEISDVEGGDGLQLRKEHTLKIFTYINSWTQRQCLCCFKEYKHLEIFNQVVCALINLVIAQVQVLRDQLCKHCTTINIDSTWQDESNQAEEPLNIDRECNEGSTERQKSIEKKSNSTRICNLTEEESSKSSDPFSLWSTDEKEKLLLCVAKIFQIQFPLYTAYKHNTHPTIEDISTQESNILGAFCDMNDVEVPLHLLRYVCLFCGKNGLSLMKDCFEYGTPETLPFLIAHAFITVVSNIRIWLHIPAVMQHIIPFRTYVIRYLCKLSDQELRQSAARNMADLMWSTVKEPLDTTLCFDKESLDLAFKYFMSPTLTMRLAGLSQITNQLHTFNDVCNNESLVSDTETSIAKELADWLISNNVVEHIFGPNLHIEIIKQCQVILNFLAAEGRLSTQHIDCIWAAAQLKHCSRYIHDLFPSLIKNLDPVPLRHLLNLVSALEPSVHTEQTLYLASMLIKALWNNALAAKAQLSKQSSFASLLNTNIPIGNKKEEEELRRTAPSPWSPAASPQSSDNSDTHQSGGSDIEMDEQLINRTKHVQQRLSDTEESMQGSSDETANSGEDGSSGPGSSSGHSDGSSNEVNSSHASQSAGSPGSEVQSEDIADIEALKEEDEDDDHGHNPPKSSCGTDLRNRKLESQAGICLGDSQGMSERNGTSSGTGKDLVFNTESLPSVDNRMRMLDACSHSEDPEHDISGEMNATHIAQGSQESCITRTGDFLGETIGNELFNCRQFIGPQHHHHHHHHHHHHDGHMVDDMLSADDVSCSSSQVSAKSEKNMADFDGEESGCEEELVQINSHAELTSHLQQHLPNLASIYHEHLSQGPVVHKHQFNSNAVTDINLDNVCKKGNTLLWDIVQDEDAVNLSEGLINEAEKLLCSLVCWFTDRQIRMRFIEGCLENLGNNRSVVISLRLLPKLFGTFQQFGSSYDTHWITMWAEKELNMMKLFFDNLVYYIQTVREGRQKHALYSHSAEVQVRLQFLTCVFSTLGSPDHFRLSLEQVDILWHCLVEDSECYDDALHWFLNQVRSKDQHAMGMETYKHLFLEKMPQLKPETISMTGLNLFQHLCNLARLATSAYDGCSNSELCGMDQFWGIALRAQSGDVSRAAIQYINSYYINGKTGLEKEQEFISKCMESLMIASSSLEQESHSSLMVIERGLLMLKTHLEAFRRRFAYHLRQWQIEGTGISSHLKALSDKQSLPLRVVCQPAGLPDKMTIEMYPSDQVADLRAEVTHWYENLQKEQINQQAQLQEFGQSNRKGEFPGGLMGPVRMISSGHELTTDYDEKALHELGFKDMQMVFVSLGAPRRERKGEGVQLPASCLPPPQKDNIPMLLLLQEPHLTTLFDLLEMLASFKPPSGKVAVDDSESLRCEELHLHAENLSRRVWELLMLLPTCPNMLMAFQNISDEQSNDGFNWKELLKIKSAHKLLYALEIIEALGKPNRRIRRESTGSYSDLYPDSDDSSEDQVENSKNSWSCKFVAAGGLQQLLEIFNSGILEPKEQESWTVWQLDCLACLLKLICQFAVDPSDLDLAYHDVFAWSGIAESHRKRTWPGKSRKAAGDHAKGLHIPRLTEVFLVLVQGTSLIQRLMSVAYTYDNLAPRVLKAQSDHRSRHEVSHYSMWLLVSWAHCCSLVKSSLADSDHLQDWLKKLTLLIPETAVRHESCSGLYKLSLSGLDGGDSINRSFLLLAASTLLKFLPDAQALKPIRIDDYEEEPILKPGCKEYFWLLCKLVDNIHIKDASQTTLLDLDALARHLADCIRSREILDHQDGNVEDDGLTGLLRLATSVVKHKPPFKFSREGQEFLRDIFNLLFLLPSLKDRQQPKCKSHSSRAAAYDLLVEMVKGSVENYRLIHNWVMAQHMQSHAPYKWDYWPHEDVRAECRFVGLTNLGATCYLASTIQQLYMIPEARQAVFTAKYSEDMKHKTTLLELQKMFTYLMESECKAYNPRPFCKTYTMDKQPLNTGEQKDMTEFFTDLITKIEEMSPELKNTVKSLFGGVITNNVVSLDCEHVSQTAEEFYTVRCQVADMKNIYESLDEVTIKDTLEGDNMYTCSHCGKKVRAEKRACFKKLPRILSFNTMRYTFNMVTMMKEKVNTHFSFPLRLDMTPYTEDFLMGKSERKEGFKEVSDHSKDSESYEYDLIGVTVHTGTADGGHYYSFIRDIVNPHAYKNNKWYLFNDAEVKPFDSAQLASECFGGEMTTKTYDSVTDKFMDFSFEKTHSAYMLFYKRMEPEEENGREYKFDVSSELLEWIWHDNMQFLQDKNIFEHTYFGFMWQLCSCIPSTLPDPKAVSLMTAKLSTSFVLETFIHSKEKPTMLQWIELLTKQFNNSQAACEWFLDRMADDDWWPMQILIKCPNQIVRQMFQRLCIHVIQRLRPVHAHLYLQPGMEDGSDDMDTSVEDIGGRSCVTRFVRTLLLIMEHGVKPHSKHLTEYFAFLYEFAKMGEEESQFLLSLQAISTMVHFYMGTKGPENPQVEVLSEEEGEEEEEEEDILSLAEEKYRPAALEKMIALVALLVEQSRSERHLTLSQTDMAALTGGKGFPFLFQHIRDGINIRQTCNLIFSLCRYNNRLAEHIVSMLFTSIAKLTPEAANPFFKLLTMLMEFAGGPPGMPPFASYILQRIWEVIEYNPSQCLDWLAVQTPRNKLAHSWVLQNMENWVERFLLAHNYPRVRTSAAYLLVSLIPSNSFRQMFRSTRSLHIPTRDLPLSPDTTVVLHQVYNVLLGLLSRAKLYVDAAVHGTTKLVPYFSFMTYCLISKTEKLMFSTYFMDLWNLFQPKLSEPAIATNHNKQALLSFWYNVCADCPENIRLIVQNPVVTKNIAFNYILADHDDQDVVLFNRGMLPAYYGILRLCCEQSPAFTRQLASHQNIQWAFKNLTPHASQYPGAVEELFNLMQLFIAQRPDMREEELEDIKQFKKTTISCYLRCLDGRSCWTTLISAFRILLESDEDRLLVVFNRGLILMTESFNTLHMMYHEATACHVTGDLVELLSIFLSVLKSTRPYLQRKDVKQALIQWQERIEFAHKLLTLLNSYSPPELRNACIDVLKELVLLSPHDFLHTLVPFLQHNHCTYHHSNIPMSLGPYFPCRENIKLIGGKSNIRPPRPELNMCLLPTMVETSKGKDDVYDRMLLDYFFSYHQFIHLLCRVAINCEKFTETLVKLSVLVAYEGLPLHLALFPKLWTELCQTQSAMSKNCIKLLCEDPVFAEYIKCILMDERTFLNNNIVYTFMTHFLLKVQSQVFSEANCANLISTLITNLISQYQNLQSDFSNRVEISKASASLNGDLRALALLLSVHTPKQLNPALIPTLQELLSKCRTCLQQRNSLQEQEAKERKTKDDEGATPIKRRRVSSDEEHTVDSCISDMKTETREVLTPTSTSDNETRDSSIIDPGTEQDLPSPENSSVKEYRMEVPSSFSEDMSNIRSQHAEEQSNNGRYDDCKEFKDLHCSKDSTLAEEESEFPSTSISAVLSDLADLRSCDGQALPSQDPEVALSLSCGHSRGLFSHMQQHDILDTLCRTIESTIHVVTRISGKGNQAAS
How it was run: (§1)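 Labelled DUBs from HEK293T lysate were NeutrAvidin-enriched, digested with LysC and trypsin, and run by diaPASEF LC-MS/MS. Before that, each 495 µg sample in Tris/CHAPS/IGEPAL buffer with protease inhibitors was treated in triplicate with fragment at 200 µM or vehicle for 3 h, then with Biotin-Ahx-Ub-VS at 0.5 µM final for 1 h. Values are average log2 ratios of fragment over vehicle by unpaired t-test, based on global-median-normalised Spectronaut label-free quantities from proteins with ≥2 unique peptides.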

[2] = biological target: T1, USP36 (UniProt Q9P275)
T1 sequence (whole entry): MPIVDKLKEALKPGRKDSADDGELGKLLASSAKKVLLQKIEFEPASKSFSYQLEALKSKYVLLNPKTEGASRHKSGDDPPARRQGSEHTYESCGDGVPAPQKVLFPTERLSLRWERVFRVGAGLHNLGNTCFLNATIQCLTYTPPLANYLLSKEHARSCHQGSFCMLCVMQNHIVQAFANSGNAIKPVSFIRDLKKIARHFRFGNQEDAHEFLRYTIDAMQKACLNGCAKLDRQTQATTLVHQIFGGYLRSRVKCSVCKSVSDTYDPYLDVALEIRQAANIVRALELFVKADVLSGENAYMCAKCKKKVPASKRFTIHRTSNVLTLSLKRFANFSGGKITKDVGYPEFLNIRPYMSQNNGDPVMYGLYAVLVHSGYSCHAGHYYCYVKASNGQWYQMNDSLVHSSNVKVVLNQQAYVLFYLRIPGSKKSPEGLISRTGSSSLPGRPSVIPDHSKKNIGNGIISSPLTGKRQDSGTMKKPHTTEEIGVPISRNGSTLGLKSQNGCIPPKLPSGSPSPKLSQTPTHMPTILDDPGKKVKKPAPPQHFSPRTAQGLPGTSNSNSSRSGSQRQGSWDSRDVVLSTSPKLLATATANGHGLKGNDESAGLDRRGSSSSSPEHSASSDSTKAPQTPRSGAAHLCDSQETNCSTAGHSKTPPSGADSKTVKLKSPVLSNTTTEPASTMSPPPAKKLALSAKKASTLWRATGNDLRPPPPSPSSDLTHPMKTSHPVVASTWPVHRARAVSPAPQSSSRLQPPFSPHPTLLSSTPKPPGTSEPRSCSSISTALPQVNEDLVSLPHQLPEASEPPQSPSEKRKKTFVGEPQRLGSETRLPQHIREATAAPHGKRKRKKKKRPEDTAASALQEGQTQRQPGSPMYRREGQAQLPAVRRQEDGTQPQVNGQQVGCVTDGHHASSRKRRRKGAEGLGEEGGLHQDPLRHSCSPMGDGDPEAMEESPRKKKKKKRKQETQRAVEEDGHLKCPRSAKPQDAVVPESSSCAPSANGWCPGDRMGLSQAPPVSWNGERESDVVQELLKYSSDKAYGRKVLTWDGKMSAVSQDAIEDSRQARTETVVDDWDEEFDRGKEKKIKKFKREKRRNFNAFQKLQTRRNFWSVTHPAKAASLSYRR
How it was run: as §1

[3] = biological target: T2, USP38 (UniProt Q8NB14)
T2 sequence (whole entry): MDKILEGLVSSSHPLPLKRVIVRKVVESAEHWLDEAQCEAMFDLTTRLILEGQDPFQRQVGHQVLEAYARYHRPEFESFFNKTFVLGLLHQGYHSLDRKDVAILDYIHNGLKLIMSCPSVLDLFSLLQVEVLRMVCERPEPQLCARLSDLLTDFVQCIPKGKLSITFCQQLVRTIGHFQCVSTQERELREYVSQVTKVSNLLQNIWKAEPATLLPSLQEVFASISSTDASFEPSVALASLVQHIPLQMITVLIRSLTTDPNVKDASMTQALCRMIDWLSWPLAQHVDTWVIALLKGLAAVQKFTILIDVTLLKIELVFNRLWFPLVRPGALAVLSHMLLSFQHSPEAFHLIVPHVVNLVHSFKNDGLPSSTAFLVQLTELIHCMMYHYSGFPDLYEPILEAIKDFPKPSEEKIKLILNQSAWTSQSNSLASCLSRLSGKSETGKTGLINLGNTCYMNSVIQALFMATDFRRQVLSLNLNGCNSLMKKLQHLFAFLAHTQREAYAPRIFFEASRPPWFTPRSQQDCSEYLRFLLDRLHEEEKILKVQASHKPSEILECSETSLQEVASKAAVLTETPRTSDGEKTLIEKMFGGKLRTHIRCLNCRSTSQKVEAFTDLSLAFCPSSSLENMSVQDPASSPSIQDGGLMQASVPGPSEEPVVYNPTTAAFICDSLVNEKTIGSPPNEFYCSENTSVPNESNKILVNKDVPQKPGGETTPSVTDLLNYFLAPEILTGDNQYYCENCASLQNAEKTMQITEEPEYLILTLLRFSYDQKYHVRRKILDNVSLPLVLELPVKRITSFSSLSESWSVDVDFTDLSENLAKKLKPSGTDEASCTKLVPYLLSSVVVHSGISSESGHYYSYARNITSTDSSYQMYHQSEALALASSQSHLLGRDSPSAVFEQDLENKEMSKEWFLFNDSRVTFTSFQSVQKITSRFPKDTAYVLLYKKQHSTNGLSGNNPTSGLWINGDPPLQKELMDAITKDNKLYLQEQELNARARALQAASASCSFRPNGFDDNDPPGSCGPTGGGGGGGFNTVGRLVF
How it was run: as §1

[4] = biological target: T3, USP39 (UniProt Q53GS9)
T3 sequence (whole entry): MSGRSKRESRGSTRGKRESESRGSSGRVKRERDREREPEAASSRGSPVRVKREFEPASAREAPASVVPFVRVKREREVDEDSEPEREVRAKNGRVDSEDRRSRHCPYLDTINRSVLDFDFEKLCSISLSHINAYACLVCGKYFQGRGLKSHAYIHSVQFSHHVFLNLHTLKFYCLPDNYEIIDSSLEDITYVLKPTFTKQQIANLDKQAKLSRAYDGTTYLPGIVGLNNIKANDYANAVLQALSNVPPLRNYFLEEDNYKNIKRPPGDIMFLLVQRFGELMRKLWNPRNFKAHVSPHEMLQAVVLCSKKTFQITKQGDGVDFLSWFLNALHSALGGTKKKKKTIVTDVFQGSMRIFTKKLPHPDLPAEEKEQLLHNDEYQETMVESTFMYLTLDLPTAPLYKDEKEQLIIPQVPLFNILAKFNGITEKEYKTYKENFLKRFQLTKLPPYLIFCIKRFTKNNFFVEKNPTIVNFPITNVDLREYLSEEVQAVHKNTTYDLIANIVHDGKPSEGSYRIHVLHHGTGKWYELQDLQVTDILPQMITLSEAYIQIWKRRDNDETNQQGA
How it was run: as §1

[5] = biological target: T4, USP4 (UniProt Q13107)
T4 sequence (whole entry): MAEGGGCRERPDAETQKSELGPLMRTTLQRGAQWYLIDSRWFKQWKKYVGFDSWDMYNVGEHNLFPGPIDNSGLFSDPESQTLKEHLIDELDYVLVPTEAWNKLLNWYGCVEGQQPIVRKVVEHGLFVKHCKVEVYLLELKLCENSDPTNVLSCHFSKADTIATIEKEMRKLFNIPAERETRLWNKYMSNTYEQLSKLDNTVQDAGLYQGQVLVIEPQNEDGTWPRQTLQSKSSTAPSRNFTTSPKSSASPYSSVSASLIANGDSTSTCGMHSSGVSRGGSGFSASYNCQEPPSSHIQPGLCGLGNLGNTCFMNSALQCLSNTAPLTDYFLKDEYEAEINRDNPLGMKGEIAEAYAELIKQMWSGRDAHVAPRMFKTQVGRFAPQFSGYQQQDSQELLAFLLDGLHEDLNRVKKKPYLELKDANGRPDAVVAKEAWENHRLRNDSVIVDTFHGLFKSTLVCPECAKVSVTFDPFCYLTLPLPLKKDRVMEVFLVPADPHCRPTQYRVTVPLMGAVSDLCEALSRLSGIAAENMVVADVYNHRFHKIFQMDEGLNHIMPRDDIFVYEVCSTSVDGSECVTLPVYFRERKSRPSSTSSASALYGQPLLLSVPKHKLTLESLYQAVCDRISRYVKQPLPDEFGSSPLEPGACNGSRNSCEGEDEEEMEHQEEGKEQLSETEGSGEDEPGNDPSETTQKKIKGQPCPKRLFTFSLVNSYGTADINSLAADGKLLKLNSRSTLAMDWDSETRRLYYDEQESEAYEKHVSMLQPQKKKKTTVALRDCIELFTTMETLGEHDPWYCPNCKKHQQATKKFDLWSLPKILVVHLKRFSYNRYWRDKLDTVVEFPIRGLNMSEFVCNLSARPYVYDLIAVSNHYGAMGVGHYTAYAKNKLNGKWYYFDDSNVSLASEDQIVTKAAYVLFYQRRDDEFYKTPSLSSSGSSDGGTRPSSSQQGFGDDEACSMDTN
How it was run: as §1

Measured: log2 ratio of Biotin-Ahx-Ub-VS probe labelling

CN(C(=O)CCl)c1nc2ccccc2s1
inactive: [1] -0.279 | [2] -0.0441 | [3] -0.124 | [4] 0.31 | [5] 0.161
